# The panel holds about 83,000 compounds, 20% with a hit somewhere; the sample as a whole holds those more often.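 Note: values are percent growth. 100 is the growth of untreated cells, values between 100 and 0 indicate rising inhibition; between -100 and 0 indicates cell death.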 Values without a mark were called inactive. Activity calls are given as the source filed them. The calls were made as follows: active = growth percent below 10; inactive = the rest.
# Assays:
# Experiment in all cases: NCI-60 one-dose screen, 48 h (100 = growth as untreated, 0 = no growth, -100 = all killed)
# Conditions in all cases: 10 µM
# SR leukemia = system: SR leukemia
# RPMI-8226 leukemia = system: RPMI-8226 leukemia
# OVCAR-8 ovarian = system: OVCAR-8 ovarian
# OVCAR-5 ovarian = system: OVCAR-5 ovarian
# OVCAR-4 ovarian = system: OVCAR-4 ovarian
# SK-OV-3 ovarian = system: SK-OV-3 ovarian
# IGROV1 ovarian = system: IGROV1 ovarian
# HS 578T breast = system: HS 578T breast
# NCI/ADR-RES ovarian = system: NCI/ADR-RES ovarian
# T-47D breast = system: T-47D breast
# MDA-MB-435 melanoma = system: MDA-MB-435 melanoma
# SW-620 colon = system: SW-620 colon
# MCF7 breast = system: MCF7 breast
# HCT-116 colon = system: HCT-116 colon
# HCC-2998 colon = system: HCC-2998 colon
# KM12 colon = system: KM12 colon
# BT-549 breast = system: BT-549 breast
# OVCAR-3 ovarian = system: OVCAR-3 ovarian
SMILES,growth (SR leukemia),growth (RPMI-8226 leukemia),growth (OVCAR-8 ovarian),growth (OVCAR-5 ovarian),growth (OVCAR-4 ovarian),growth (SK-OV-3 ovarian),growth (IGROV1 ovarian),growth (HS 578T breast),growth (NCI/ADR-RES ovarian),growth (T-47D breast),growth (MDA-MB-435 melanoma),growth (SW-620 colon),growth (MCF7 breast),growth (HCT-116 colon),growth (HCC-2998 colon),growth (KM12 colon),growth (BT-549 breast),growth (OVCAR-3 ovarian)
CC(=O)Nc1nc(C)c(C(=O)NNC=O)s1,105%,118%,102%,108%,118%,141%,13%,77%,104%,127%,107%,101%,92.4%,121%,79.4%,105%,,
c1ccc(COCC[P+](c2ccccc2)(c2ccccc2)c2ccccc2)cc1,-15.6% (active),-30.3% (active),3.8% (active),24.2%,6.56% (active),-0.443% (active),-8.1% (active),32.9%,81.8%,12%,-0.102% (active),14%,4.89% (active),5.42% (active),6.68% (active),6.34% (active),5.25% (active),
CCN(Cc1ccccc1)C1CCN(Cc2cc(Br)ccc2O)CC1,7.57% (active),21.9%,59.9%,68.1%,36.9%,76.9%,44.6%,56.6%,36.1%,44.3%,52.1%,63.7%,46.5%,38.7%,2.04% (active),51.3%,80.6%,
C[C@H](NC(=O)[C@@H]1CSSC[C@@H](NC(=O)Cc2nc3ccccc3cc2O)C(=O)NCC(=O)N1C)c1ccccc1,-3.15% (active),87.2%,95.2%,104%,63.6%,88.4%,,94.2%,101%,77.1%,70.7%,94%,51.7%,44.7%,94.9%,56%,83.8%,99%
C/C(=N\NC(=S)N1CCCC1)c1ccccn1,6.59% (active),12.9%,11.1%,40.3%,3.92% (active),26.5%,-3.85% (active),31.8%,-5.31% (active),18.3%,19.2%,22.6%,14.2%,22.3%,14.7%,17.4%,,
NCCNc1ccc2cc(-c3nc4ccccc4[nH]3)c(=O)oc2c1,86.2%,95.7%,98.2%,101%,86.1%,104%,99.8%,91.6%,95.1%,82.2%,101%,103%,80.9%,93.9%,97.9%,99.8%,84.9%,
O/N=C1\CCC2CCCCC2C1 (stereo unspecified),87.1%,104%,112%,104%,97.8%,105%,105%,108%,109%,94%,104%,109%,93%,103%,106%,106%,105%,
CC(=O)Nc1ccc(Sc2ccc(NC(C)=O)cc2)cc1,92.9%,99%,94.7%,95.8%,102%,82%,,104%,95.7%,70.6%,104%,104%,97.7%,98.5%,97.2%,96.5%,95.5%,102%
COc1ccc(-c2nnc(SC/C(=N\O)c3ccccc3)o2)cc1,100%,88.8%,107%,108%,104%,87.9%,,94%,91.2%,91.8%,106%,103%,104%,91.6%,94%,86.2%,100%,99.1%
O=C(Nc1cccc(F)c1)Nc1cccc(Cl)c1,49.9%,66.6%,78.6%,94.9%,87.2%,114%,111%,97.3%,89.1%,76.5%,89.9%,74%,87.8%,92.3%,,47.6%,104%,
Cc1[nH]nc2c(=S)[nH]c(=O)[nH]c12,113%,101%,99.1%,99.4%,99.6%,109%,111%,105%,,104%,102%,103%,94%,105%,106%,107%,98.1%,
Cc1ncc([N+](=O)[O-])n1CCOc1ccc(C(=O)/C=C/c2ccc(C(F)(F)F)cc2)cc1,-13.2% (active),12.9%,51.8%,90%,100%,79.4%,80.4%,66.9%,65.9%,51.6%,83.1%,15.4%,12.7%,-59% (active),,14.5%,68.1%,
CCN1CCN(c2nc(NNC(=O)c3cccc(OC)c3)nc(N3CCN(C(c4ccccc4)c4ccccc4)CC3)n2)CC1,-11.8% (active),5.26% (active),65%,101%,62.4%,76.1%,58.5%,64.3%,76.2%,47.9%,19.5%,69.5%,12.8%,26.7%,-16.4% (active),25.7%,63.3%,
O=C(c1ccccc1)C(Nc1ccccc1)c1ccccc1 (stereo unspecified),96.2%,84.8%,87%,93.3%,92.3%,96.9%,75.9%,95.1%,93.1%,76.5%,102%,97.6%,101%,87.1%,101%,93.4%,,
C=CCc1cc(Nc2c3ccc(Cl)cc3nc3ccc(OC)cc23)cc(CN(CC)CC)c1O,-20.4% (active),-25.7% (active),8.73% (active),47.5%,9.26% (active),1.21% (active),25.5%,,43.9%,0.233% (active),15.5%,15.9%,3.42% (active),5.97% (active),,11.7%,10.9%,6.47% (active)
COc1ccc2oc(=O)cc(C3c4ccc([nH]4)C(c4cc(=O)oc5ccc(OC)cc45)c4ccc([nH]4)C(c4cc(=O)oc5ccc(OC)cc45)c4ccc([nH]4)C(c4cc(=O)oc5ccc(OC)cc45)c4ccc3[nH]4)c2c1 (stereo unspecified),-15.9% (active),-6.88% (active),-10.9% (active),3.08% (active),0.347% (active),0.72% (active),19.7%,8.18% (active),5.87% (active),-28.7% (active),1.62% (active),-64.1% (active),-29.7% (active),-70.4% (active),30.5%,1.11% (active),-73.8% (active),
Clc1ccc(-c2nc(-c3cccs3)cn3ccnc23)cc1,59.5%,64.7%,81%,108%,64.6%,50.2%,60.9%,87%,55.5%,16.3%,23.2%,57.3%,19.1%,68%,47.8%,50.5%,,
